# TGFb SMAD3 inh – qHTS for Inhibitors of TGF-b. HepG2 CAGA-GFP TGF-b/SMAD3 reporter, GFP fluorescence, 18 h; TGF-beta stimulated, 500 pg/mL final. Potency, µM (doses to about 46.1 µM), for the others: top-dose activity, negative = inhibition, hits mostly inhibitors. 1.2% of 410,000 active. AID 588855, 2011; further: on the % scale 0 is the no-effect control and ±100 the full control effect; nearly all actives have a fitted effect of over 65% in size
#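 Read-out: total well GFP (ex488/em500-530) summed from mean per-cell fluorescence. Cells: HEPG2 CAGA-GFP, 1% FBS DMEM, 18 h at 37 degrees C with 500 pg/mL final TGF-beta. Unstimulated wells served as the full-inhibition control; stimulated DMSO wells = 0%.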
# ATXN2 expr inh – Primary qHTS for Inhibitors of ATXN expression; HEK-293 ATXN2-luciferase reporter, luminescence, 24 h; Potency, µM (titrated, usually from 57 µM), without a hit: at the highest dose activity change, negative = inhibition, most hits filed as inhibitors; 0.72% of 360,000 active; AID 1745845, 2022; further: on the % scale 0 is the no-effect control and ±100 the full control effect; nearly all actives have a fitted effect of over 55% in size
#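 qHTS (up to 57 uM final) was run with 24 h compound exposure of reporter cells at 37 °C. Each well was multiplexed: SteadyGlo luminescence measured ATXN2-luciferase expression after a fluorogenic Gly-Phe-AFC viability readout (25 uM final).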
# HT1080 IDH1KD tx – qHTS for induction of synthetic lethality in tumor cells producing 2HG: qHTS for the HT-1080-IDH1KD cell line; Potency, µM (titrated, usually from 46.1 µM), inactives show at the top dose activity, negative = toxicity, usual class: cytotoxic; 2% of 360,000 active; HT-1080 IDH1 knockdown viability, ATP luminescence, 48 h; AID 686971, 2013;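 further: 0% = DMSO wells and -100% = cell-free medium wells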
#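 IDH1KD HT-1080 cells, 750/well, RPMI + 5% FBS; compound pinned after 2 h settling; 48 h, 37 °C; CellTiter-Glo luminescence; % activity normalised to DMSO and no-cell wells; curves fitted, classed by r2 and efficacy.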
# ATXN viability – Viability Counterscreen for Primary qHTS for Inhibitors of ATXN expression | 0.49% of 400,000 active | Potency, µM (titrated, usually from 56.7 µM), hits mostly cytotoxic | AID 651635, 2014 | S2 cells (HEK-293 line with an ATXN2-luciferase reporter) viability, CellTiter-Fluor protease fluorescence, 24 h; further: nearly all actives have a fitted effect of over 40% in size
# HepG2 tox – qHTS for Inhibitors of TGF-b: Cytotox Counterscreen. Potency, µM (top dose mostly 46.1 µM), for inactives: top-dose activity change, negative = cytotoxicity, most hits filed as cytotoxic. HepG2 CAGA-GFP viability, ATP luminescence, 18 h. 0.76% of 410,000 active. AID 588856, 2011
#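 CellTiter-Glo luminescence gave cytotoxicity after 18 hours at 37 degrees C. The cells were HepG2 CAGA-GFP in 1% FBS DMEM, stimulated with 500 pg/mL TGF-beta after compound addition. %Activity was normalised to no-cell wells (complete cell-killing) and DMSO (no toxicity), and curves were fitted and classified.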
# HT1080-NT tox – qHTS for induction of synthetic lethality in tumor cells producing 2HG: qHTS for the HT-1080-NT fibrosarcoma cell line; HT-1080-NT fibrosarcoma viability, CellTiter-Glo ATP luminescence, 48 h; Potency, µM (highest dose often 46.1 µM), inactives show at the highest dose activity, negative = less viability, most hits filed as cytotoxic; 1.6% of 360,000 active; AID 686970, 2013;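 further: NT is the 2HG producing partner of a matched IDH1 knockdown line; 0% = DMSO-treated cells and -100% = media-only wells without cells; nearly all actives have a fitted effect of over 55% in size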
#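 750 cells/well, RPMI + 5% FBS; 2 h settle, compound pin-transfer, 48 h at 37 degrees C. CellTiter-Glo 10 min RT, luminescence. Normalized to DMSO and media-only wells.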
# The depositor's hits bear a star; i = inactive; ? = inconclusive; / = no result shown; ! = a repeat was not active; [ ] = another dose, or the depositor's remark. Shown are actives, neighbours in structure and some others; about 3.8% of the full set was active somewhere. The call rests on the fitted dose curve; in most records, active means well fitted curve in the direction sought with a large enough effect; inconclusive means small, poorly fitted or top-dose-only effect, or another doubt; inactive means no such curve, though single readings can be large; an effect the other way counts as inactive or inconclusive. Potency means the concentration at half of the fitted maximal effect.
SMILES,TGFb SMAD3 inh,ATXN2 expr inh,HT1080 IDH1KD tx,ATXN viability,HepG2 tox,HT1080-NT tox
COc1cccc(C2=NC(C)(C)NC(c3ccccc3O)C2)c1 (stereo not drawn),?,29%,-5%,i,18µM*,0%
O=C(Nc1ccc(Br)cc1)c1ccc(F)c(S(=O)(=O)N2CCc3ccccc32)c1,11µM*,/,/,/,-34%,/
O=C(NCC1(N2CCOCC2)CCCCC1)c1cnn(-c2nccc(-c3cccs3)n2)c1C1CC1,/,/,/,i,/,/
COc1ccccc1-c1cc2nc(C)c(CCC(=O)NCc3ccc(F)cc3)c(C)n2n1,8%,-24%,6%,i,1%,-1%
O=C1c2ccccc2-c2onc3c(N4CCN(C5CCCCC5)CC4)cc(NCCO)c1c23,-21%,/,/,/,-18%,/
C=CCNc1nc(Nc2ccc(OC)c(OC)c2)c2sc(-c3ccccc3)cc2n1,-21%,0%,5.8µM*,i,-28%,5.2µM*
Cn1nnc2c(N3CCCCC3)ncnc21,38%,13%,21%,i,-16%,17%
Cc1ccc(C)c(-n2nnnc2Sc2nnnn2-c2ccccc2)c1,?,?,16µM*,?,-35%,?
Cc1ccc(-c2nnc(-c3ccc4ccccc4c3)o2)cc1,-1%,33%,9.2µM*,?,-1%,?
Cc1ccc(Cl)cc1N1CCN(C(=O)c2cc(S(=O)(=O)N3CCCC3)c[nH]2)CC1,?,/,/,/,-33%,/
C[C@@H]1CN([C@@H](C)CO)S(=O)(=O)c2ccc(Br)cc2O[C@H]1CN(C)Cc1ccc(-c2ccccc2)cc1,?,?,21µM*,?,-63%,?
CC(C)CCNC(=O)C(=O)Nc1ccc2c(c1)N(S(=O)(=O)c1cccs1)CCC2,5%,2%,2.6µM*,i,0%,3.3µM*
CCOc1ccc(C(=O)NCCn2cc(SCC(=O)Nc3ccccc3)c3ccccc32)cc1,10µM*,?,/,?,-14%,/
COc1ccc(N2CC(NC(=O)/C=C\c3ccc4c(c3)OCO4)CC2=O)cc1 (stereo not drawn),-4%,/,/,/,-7%,/
Cc1ccc(NC(=O)c2oc3ccc(S(=O)(=O)N4CCCCCC4)cc3c2C)c(C)c1,2%,-11%,/,i,0%,/
OC1(c2cccc(C(F)(F)F)c2)CCN(c2ncnc3c2[nH]c2ccccc23)CC1,?,27%,?,?,-53%,23µM*
Cc1ccc(C)c(OCC(O)CN2CCN(CCN3C(=O)c4cccc5cccc(c45)C3=O)CC2)c1 (stereo not drawn),?,?,?,?,-99%,16µM*
COc1cc(C(=O)N2CCN(c3cc(Cl)ccc3Cl)CC2)cc(OC)c1OC,?,5%,0.65µM*,?,1%,1.3µM*
O=C(COc1ccccc1)NCCc1csc(-c2cccc(F)c2)n1,-1%,-4%,/,i,-1%,/
C[C@@H]1CN(Cc2ccc3c(c2)CN(Cc2coc4ccccc4c2=O)CCO3)C[C@H](C)O1,/,/,/,i,/,/
Cc1cccc(-n2c(O)c(/C=N/NC(=O)c3ccccc3Cl)c3ccccc3c2=O)n1,14%,-14%,?,i,-1%,-23%
O=C(NC(NC(=S)Nc1ccc(Cl)cc1Cl)C(Cl)(Cl)Cl)c1cccc([N+](=O)[O-])c1 (stereo not drawn),?,?,?,?,13µM*,?
Cc1ccc(SCc2[nH]nc3c2C2(C(=O)N(C)c4ccccc42)C(C#N)=C(N)O3)cc1 (stereo not drawn),-22%,1%,?,i,14%,15µM*
Cc1cccc(Sc2ccc([N+](=O)[O-])cc2[N+](=O)[O-])n1,-21%,/,18µM*,i,-14%,?
COc1ccccc1CNC(=O)Cn1ncn2c(cc3sccc32)c1=O,-18%,/,/,/,-3%,/
SMILES,TGFb SMAD3 inh,ATXN2 expr inh,HT1080 IDH1KD tx,ATXN viability,HepG2 tox,HT1080-NT tox
CCCc1cc(-c2[nH]ncc2-c2ccc3c(c2)OCCCO3)c(O)cc1O,?,?,-14%,?,-60%,-11%
N#Cc1cc(NC(=O)Nc2nnc(-c3ccncc3)s2)ccc1-c1cn[nH]c1,/,5%,/,/,/,/
CCc1ccc(C2c3c(oc4ccc(F)cc4c3=O)C(=O)N2CCc2ccc(OC)cc2)cc1 (stereo not drawn),6%,3%,/,i,-16%,/
COc1ccc(-c2cc(NC=O)c3ncc(-c4ccc(OC)c(OC)c4)n3c2)c(OC)c1,?,-35%,0.082µM*,?,-19%,0.0073µM*
Cc1ccc(S(=O)(=O)NCC(=O)N(CCc2ccccc2)CC(=O)NCc2ccco2)cc1,-3%,5%,4%,i,12%,2%
CCOc1ccc(-c2nnc(SCC(=O)NCc3ccc(Cl)cc3)o2)cc1,-4%,9%,/,i,-6%,/
COc1ccc(CN2CC[C@H]3C=CC[C@@H](C(=O)Nc4nccs4)[C@H]3C2=O)cc1OC,21%,/,/,/,47%,/
COc1ccc(C(C)NC(=O)C2CCN(CCOc3ccc(Cl)cc3Cl)CC2)cc1OC (stereo not drawn),?,?,?,?,-90%,23µM*
CCc1ccc(-n2c(SCc3ccccc3C)nc3[nH]ncc3c2=O)cc1,/,/,/,/,22µM*,/
COc1cccc(-c2nc(CS(=O)(=O)CC(=O)Nc3c(C)cc(C)cc3C)c(C)o2)c1,10µM*,/,/,/,-79%,/
C=CC[C@H](CC(=O)N(CCO)Cc1ccccc1)C(=O)N[C@H](COC(=O)[C@@H](CC=C)Cc1ccc(F)cc1)Cc1ccccc1,?,?,?,/,1%,16µM*
O=Nc1nc2ncccn2c1-c1ccccc1,-7%,-5%,12µM*,i,12%,-1%
O=C(CCl)N=c1sccn1Cc1ccc(Cl)cc1Cl,?,-35%,3.3µM*,?,13µM*,5.8µM*
Cc1ccc(C(=O)N2CCN(CCc3ccncc3)CC2)cc1,2%,/,/,/,-2%,/
Cc1ccc(CN2CCN(C3CCN(S(=O)(=O)N(C)C)CC3)C(=O)C2=O)cc1,2%,0%,/,i,2%,/

# Screens as filed in PubChem.
